Source: PubChem BioAssay (NCI)
Where “and” joins values, the source holds several entries; their conditions need not be identical. Equal entries are not always repeated. About 83,000 compounds went through this panel and 20% of them were active in at least one assay; those are over-represented in the sample as a whole.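 Interpretation: 100, growth as untreated; towards 0, rising growth inhibition; 0, no net growth; 0 to -100, cell death. Compounds scoring below 10 were considered active.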 Calls of active or inactive are those of the source.

What was measured:
Test in all cases: NCI-60 one-dose screen, 48 h (100 = growth as untreated, 0 = no growth, -100 = all killed)
Details in all cases: 10 µM unless noted
[1] = tested on: SK-MEL-2 melanoma
[2] = tested on: EKVX NSCLC
[3] = tested on: SN12C renal
[4] = tested on: UO-31 renal
[5] = tested on: TK-10 renal
[6] = tested on: ACHN renal
[7] = tested on: CAKI-1 renal
[8] = tested on: A498 renal
[9] = tested on: HL-60(TB) leukemia
[10] = tested on: CCRF-CEM leukemia
[11] = tested on: SR leukemia
[12] = tested on: RPMI-8226 leukemia
[13] = tested on: OVCAR-8 ovarian
[14] = tested on: OVCAR-5 ovarian
[15] = tested on: OVCAR-4 ovarian
[16] = tested on: SK-OV-3 ovarian
[17] = tested on: IGROV1 ovarian
[18] = tested on: OVCAR-3 ovarian
[19] = tested on: MOLT-4 leukemia
[20] = tested on: HS 578T breast

Measured: growth

CC[PH+](CC)CC.O=COC1OC([S-])C(OC=O)C(OC=O)C1OC=O.[Au+] (stereo not given)
active: [1] -72.5% | [2] -41.2% | [3] -90.9% | [4] -91.2% | [5] -97.7% | [6] -99.7% | [7] -92.8% | [8] -82.2% | [9] -33.3% | [10] -11.4% | [11] -18.4% | [12] -27.2% | [13] 1.43% | [14] -98.5% | [15] -89.8% | [16] -45.5% | [17] -78.3% | [18] -91.8%

C[N+]1(CC#CC[N+]2(C)CCCC2)CCCC1
inactive: [1] 98.5% | [2] 97.5% | [3] 102% | [4] 94.4% | [5] 96.3% | [6] 108% | [7] 97.1% | [8] 84.6% | [10] 107% | [19] 103% | [11] 96.7% | [12] 109% | [13] 111% | [14] 101% | [15] 105% | [16] 98.3% | [17] 105% | [18] 102% | [20] 107%

Cc1c2ccncc2c(C)c2c1[nH]c1ccccc12
active: [1] -85.8% | [2] -21.8% | [3] -75.8% | [4] -82.1% | [5] -81.3% | [6] -92.3% | [7] -90.7% | [8] -94.8% | [9] -45.1% | [19] -24.4% | [11] -12.8% | [13] -14.2% | [14] -90.8% | [15] -29.7% | [16] -4.52% | [17] -66.2% | [18] -86% | [20] -47.3%

Oc1ccccc1C=NCCN=Cc1ccccc1O.[Fe]
active: [10] -32.9%
inactive: [1] 92.4% | [2] 110% | [3] 52% | [4] 72.3% | [5] 115% | [6] 92.3% | [7] 98.1% | [8] 65.5% | [9] 44.5% | [19] 30.7% | [12] 88.6% | [13] 84.7% | [14] 118% | [15] 117% | [16] 101% | [17] 71.2% | [18] 112% | [20] 77.3%

CN1CCc2cc3c(cc2C1O)OCO3 (stereo not given)
inactive: [1] 76.1% and 108% | [2] 107% and 92.8% | [3] 112% and 99.6% | [4] 101% and 82.7% | [5] 112% and 111% | [6] 100% and 101% | [7] 87.5% and 95.4% | [8] 121% and 98% | [9] 99.7% | [10] 86.8% and 103% | [19] 111% | [12] 94.4% | [13] 102% and 109% | [14] 94.6% and 94.1% | [15] 108% | [16] 97.9% and 105% | [18] 17.1% and 105% | [20] 55.3% and 103%

O=C(O)C(O)c1ccc(Cl)cc1 (stereo not given)
inactive: [1] 106% and 118% | [2] 102% and 120% | [3] 100% and 107% | [4] 99.6% and 87.7% | [5] 99% and 105% | [6] 112% and 108% | [7] 97.6% and 104% | [8] 102% and 106% | [10] 106% | [19] 113% | [11] 102% | [12] 111% and 92.1% | [13] 109% and 103% | [14] 110% | [15] 102% and 109% | [16] 101% and 108% | [17] 110% and 111% | [18] 116% and 104% | [20] 102% and 99.7%

c1ccc(CCN2CCCCC2)nc1
inactive: [1] 111% | [2] 102% | [3] 93.5% | [4] 96.4% | [5] 103% | [6] 91.6% | [7] 89.4% | [8] 107% | [9] 78.4% | [10] 83.6% | [19] 92.9% | [12] 94.3% | [13] 108% | [14] 98.6% | [15] 99.3% | [16] 99.2% | [17] 107% | [18] 111% | [20] 109%

C/C(=C(\c1ccc(OCCN2CCOCC2)cc1)c1ccc(OC(=O)Cc2ccccc2)cc1)c1ccc(Cl)cc1
inactive: [1] 81.5% | [2] 95.4% | [3] 91.2% | [4] 85.5% | [5] 90.8% | [6] 112% | [7] 78.7% | [8] 96.8% | [9] 82.9% | [10] 84.9% | [19] 56.3% | [12] 57.6% | [13] 97.7% | [14] 95.2% | [15] 98.5% | [16] 110% | [18] 95.8% | [20] 104%

Cc1cc(N(CCCl)CCCl)ccc1/C=N\NC(=O)c1cccnc1
active: [8] -85.4% and -89.4%
inactive: [1] 77.4% and 114% | [2] 97.9% and 95.8% | [3] 67.8% and 75.5% | [4] 80.3% and 83.4% | [5] 89.2% and 103% | [6] 72.6% and 84% | [7] 36.2% and 41.5% | [9] 60% | [10] 60.2% and 62.1% | [19] 49.6% and 60.5% | [12] 85.7% and 86.1% | [13] 88.4% and 80.2% | [14] 33.9% and 74% | [15] 93.2% and 80.5% | [16] 74.2% and 102% | [18] 104% and 101% | [20] 98.3% and 103%

COc1ccc(N)cc1OC
inactive: [1] 106% | [2] 111% | [3] 89.2% | [4] 90.5% | [5] 120% | [6] 100% | [7] 99% | [8] 100% | [9] 114% | [10] 98.6% | [19] 112% | [12] 104% | [13] 115% | [14] 104% | [15] 96.8% | [16] 113% | [18] 108%

CCCCOCCOP(=O)(OCCOCCCC)OCCOCCCC
inactive: [1] 114% | [2] 97.7% | [3] 98% | [4] 100% | [5] 96.1% | [6] 102% | [7] 98% | [8] 89.1% | [9] 84.1% | [10] 110% | [11] 98.9% | [12] 115% | [13] 107% | [14] 105% | [15] 114% | [16] 101% | [17] 119% | [18] 118% | [20] 95.5%

CCN(CC)CCn1c(=O)n(C)c2ccccc21
inactive: [1] 109% | [2] 114% | [3] 108% | [4] 92.5% | [5] 111% | [6] 114% | [7] 102% | [8] 104% | [9] 107% | [10] 103% | [11] 99.3% | [12] 113% | [13] 101% | [14] 117% | [16] 106% | [17] 109% | [18] 106% | [20] 95.5%

NC1CN2CCC1CC2 (stereo not given)
inactive: [1] 100% | [2] 96.5% | [3] 108% | [4] 80.3% | [5] 98.2% | [6] 93% | [7] 86.7% | [8] 97.8% | [9] 84.9% | [10] 93% | [19] 97.8% | [12] 96.4% | [13] 97.8% | [14] 95.5% | [15] 106% | [16] 97.4% | [17] 102% | [18] 105% | [20] 101%

CC[C@H](C)[C@H](NC(=O)c1ncccn1)C(=O)N(C)[C@H](C[C@@H](OC(C)=O)c1nc(C(=O)N[C@@H](Cc2ccccc2)C[C@H](C)C(=O)OC)cs1)C(C)C
inactive: [1] 43.9% | [2] 58.5% | [3] 45.7% | [4] 50.5% | [5] 41% | [6] 50.8% | [7] 61% | [8] 28.1% | [10] 10.4% | [11] 14.7% | [12] 17.7% | [13] 22.8% | [14] 74.3% | [15] 50.6% | [16] 44.1% | [17] 49.5%
active: [9] -42.8% | [18] -18.4%

C[C@H](O)CCC(=O)c1ccoc1
inactive: [1] 110% | [2] 104% | [3] 96.9% | [4] 98.9% | [5] 103% | [6] 114% | [7] 101% | [8] 103% | [9] 99.4% | [10] 98.1% | [12] 97.8% | [13] 97.7% | [14] 106% | [15] 117% | [16] 113% | [17] 113% | [18] 109% | [20] 97.1%
